In PubChem BioAssay AID1159580 (chemical genetic matrix, 2015):
The whole screen tested about 5,500 compounds, of which about 2,000 (36%) were called active. About 18% were inconclusive and are not listed. Cut-off read from the data, not from the text of the source: active = normalized growth mostly below about 0.91 (no sharp cut-off); inconclusive = no clear call, values can overlap the other calls; inactive = mostly above about 0.92. Some of the results follow.

Assay: chemical genetic growth profiling, strain panel (AID 1159580);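 note: tested at 20 µM; growth read once vehicle control cultures reached saturation at 30 °C; 1 = growth at the plate median or of vehicle wells; lower values mean less growth of the strain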
Details: S. cerevisiae deletion strains, growth OD

Measured: normalized growth

O=c1c2ccccc2oc2ccccc12
inactive: locus YAL021C, strain ccr4, stronger effect = lower value 0.938 | locus YAL026C, strain drs2, stronger effect = lower value 0.912 | locus YAL030W, strain snc1, stronger effect = lower value 0.948 | locus YBL061C, strain skt5, stronger effect = lower value 0.922 | locus YBR023C, strain chs3, stronger effect = lower value 0.916 | locus YBR171W, strain sec66, stronger effect = lower value 0.897 | locus YCL069W, strain vba3, stronger effect = lower value 0.961 | locus YCR088W, strain abp1, stronger effect = lower value 0.964 | locus YDL005C, strain med2, stronger effect = lower value 0.946 | locus YDL040C, strain nat1, stronger effect = lower value 0.946 | locus YDR001C, strain nth1, stronger effect = lower value 0.953 | locus YDR069C, strain doa4, stronger effect = lower value 0.927 | locus YDR159W, strain sac3, stronger effect = lower value 0.989 | locus YDR297W, strain sur2, stronger effect = lower value 0.945 | locus YDR334W, strain swr1, stronger effect = lower value 0.929 | locus YDR335W, strain msn5, stronger effect = lower value 0.946 | locus YEL037C, strain rad23, stronger effect = lower value 0.944 | locus YER015W, strain faa2, stronger effect = lower value 0.954 | locus YER016W, strain bim1, stronger effect = lower value 0.95 | locus YER111C, strain swi4, stronger effect = lower value 0.937 | locus YFR010W, strain ubp6, stronger effect = lower value 0.915 | locus YGL167C, strain pmr1, stronger effect = lower value 0.931 | locus YGL173C, strain kem1, stronger effect = lower value 0.907 | locus YGL227W, strain vid30, stronger effect = lower value 0.95 | locus YHR027C, strain rpn1, stronger effect = lower value 0.944 | locus YJL092W, strain hpr5, stronger effect = lower value 0.945 | locus YJL115W, strain asf1, stronger effect = lower value 0.953 | locus YJL129C, strain trk1, stronger effect = lower value 0.976 | locus YJL154C, strain vps35, stronger effect = lower value 0.964 | locus YJL187C, strain SWE1, stronger effect = lower value 0.935 | locus YKR026C, strain gcn3, stronger effect = lower value 0.949 | locus YKR091W, strain srl3, stronger effect = lower value 0.956 | locus YLL026W, stronger effect = lower value 0.951 | locus YLL041C, strain sdh2, stronger effect = lower value 0.952 | locus YLR027C, strain aat2, stronger effect = lower value 0.932 | locus YLR113W, strain HOG1, stronger effect = lower value 0.941 | locus YLR258W, strain gsy2, stronger effect = lower value 0.916 | locus YLR342W, strain FKS1, stronger effect = lower value 0.963 | locus YLR357W, strain rsc2, stronger effect = lower value 1.06 | locus YLR370C, strain arc18, stronger effect = lower value 0.952 | locus YLR384C, strain iki3, stronger effect = lower value 0.921 | locus YML120C, strain ndi1, stronger effect = lower value 0.915 | locus YMR058W, strain fet3, stronger effect = lower value 0.918 | locus YMR125W, strain sto1, stronger effect = lower value 0.918 | locus YMR129W, stronger effect = lower value 0.946 | locus YMR205C, strain PFK2, stronger effect = lower value 0.913 | locus YMR231W, strain pep5, stronger effect = lower value 0.947 | locus YNL183C, strain NPR1, stronger effect = lower value 0.841 | locus YNL209W, strain ssb2, stronger effect = lower value 0.93 | locus YNL322C, strain KRE1 (second series), stronger effect = lower value 0.965 | locus YNR049C, strain mso1, stronger effect = lower value 0.961 | locus YOR070C, strain gyp1, stronger effect = lower value 0.934 | locus YOR080W, strain dia2, stronger effect = lower value 0.966 | locus YOR106W, strain vam3, stronger effect = lower value 0.88 | locus YOR265W, strain rbl2, stronger effect = lower value 0.936 | locus YPL240C, strain hsp82, stronger effect = lower value 0.969 | locus YPL256C, strain CLN2, stronger effect = lower value 0.876
active: locus YBR009C, strain hhf1, stronger effect = lower value 0.854 | locus YBR231C, strain swc5, stronger effect = lower value 0.858 | locus YBR279W, strain paf1, stronger effect = lower value 0.922 | locus YCL011C, strain gbp2, stronger effect = lower value 0.907 | locus YCL016C, strain dcc1, stronger effect = lower value 0.869 | locus YCL061C, strain MRC1, stronger effect = lower value 0.917 | locus YDR137W, strain rgp1, stronger effect = lower value 0.794 | locus YDR195W, strain ref2 1.33 [resistant] | locus YDR392W, strain spt3, stronger effect = lower value 0.495 | locus YEL003W, strain gim4, stronger effect = lower value 0.906 | locus YEL061C, strain CIN8 (second series), stronger effect = lower value 0.879 | locus YER155C, strain BEM2 (second series), stronger effect = lower value 0.386 | locus YGL240W, strain doc1, stronger effect = lower value 0.84 | locus YGL253W, strain hxk2, stronger effect = lower value 0.859 | locus YHR013C, strain ard1, stronger effect = lower value 0.738 | locus YHR030C, strain SLT2, stronger effect = lower value 0.813 | locus YHR079C, strain IRE1, stronger effect = lower value 0.822 | locus YHR142W, strain chs7, stronger effect = lower value 0.766 | locus YJL095W, strain BCK1 (second series), stronger effect = lower value 0.853 | locus YJL095W, strain BCK1, stronger effect = lower value 0.857 | locus YJL164C, strain tpk1, stronger effect = lower value 0.891 | locus YJL166W, strain qcr8, stronger effect = lower value 0.879 | locus YJR066W, strain TOR1, stronger effect = lower value 0.8 | locus YKL160W, strain elf1, stronger effect = lower value 0.879 | locus YLL001W, strain dnm1, stronger effect = lower value 0.884 | locus YLR221C, strain rsa3, stronger effect = lower value 0.87 | locus YLR262C, strain YPT6 (second series), stronger effect = lower value 0.769 | locus YLR320W, strain mms22, stronger effect = lower value 0.697 | locus YNL071W, strain lat1, stronger effect = lower value 0.737 | locus YNL248C, strain rpa49, stronger effect = lower value 0.511 | locus YOR001W, strain rrp6, stronger effect = lower value 0.88 | locus YOR083W, strain WHI5, stronger effect = lower value 0.814 | locus YOR231W, strain MKK1, stronger effect = lower value 0.836 | locus YOR270C, strain vph1, stronger effect = lower value 0.611 | locus YOR290C, strain snf2, stronger effect = lower value 0.792 | locus YPL051W, strain arl3, stronger effect = lower value 0.859 | locus YPL078C, strain atp4, stronger effect = lower value 0.842 | locus YPL106C, strain sse1, stronger effect = lower value 0.759
